# A selection: hits, their analogues and other compounds. The true share with any hit is near 2.5%.
# ATG4B inhibitor: inhibitors of human ATG4B cysteine protease. ATG4B cleavage of LC3-PLA2, NBD-HPC fluorescence, 1 h. Q9Y4P1. hit rate 0.51% among 340,000. inhibition, % at 8.33 µM; in the data active means inhibition above about 40%
# Target sequence (Q9Y4P1 whole entry, looked up): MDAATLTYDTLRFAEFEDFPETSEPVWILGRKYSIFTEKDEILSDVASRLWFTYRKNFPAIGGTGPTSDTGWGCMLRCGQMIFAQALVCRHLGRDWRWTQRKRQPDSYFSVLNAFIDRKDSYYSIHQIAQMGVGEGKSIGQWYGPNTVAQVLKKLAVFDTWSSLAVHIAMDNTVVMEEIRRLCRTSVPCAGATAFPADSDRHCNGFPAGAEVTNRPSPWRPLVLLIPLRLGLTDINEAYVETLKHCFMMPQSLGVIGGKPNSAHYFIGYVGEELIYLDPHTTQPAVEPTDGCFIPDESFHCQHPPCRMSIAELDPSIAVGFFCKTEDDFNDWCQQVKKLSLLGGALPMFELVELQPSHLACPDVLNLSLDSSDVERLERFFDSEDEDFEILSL
# SUMO Mot1 rescue: blocks SUMOylation pathway, rescuing yeast Mot1-301 growth. hit rate 1% among 320,000. S. cerevisiae Mot1-301 growth rescue, ATP luminescence, 38.5C; percent above DMSO median, 100 means doubled. growth rescue, % at 18.8 µM;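 active means every valid replicate shows activation above 250% relative to neutral control wells; inactive means the rest, any valid replicate at or below 250%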
# AI-2 QS mod: Vibrio harveyi AI-2 quorum sensing modulation | Vibrio harveyi JMH597 AI-2 luminescence/OD600 ratio, 9 h; hits give low values; strain lacks LuxN and CqsS sensors; 0 = neutral-control median | activity change, % at 7.5 µM | hit rate 0.4% among 300,000 | AID 2094; in the data active means activity change below about -75%, passing the limit was not always enough;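 further: luminescence divided by OD600 gain over 9 h not by final OD600 alone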
# Efflux pump inh: antifungal efflux pump inhibition, Nile Red retention; S. cerevisiae Candida pump triplex; AID 485275; hit rate 0.44% among 330,000; inhibition, % at 10 µM;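 active means plate passing quality check with inhibition over a set limit, or well fluorescence over plate mean plus 4 SD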;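 further: Nile Red retained in pooled yeast measured as flow cytometry median fluorescence; higher means more Nile Red kept so more efflux inhibition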
# V-ATPase pHluor: alters yeast V-ATPase proton transport; S. cerevisiae, pHLuorin cytosolic pH fluorescence; response, % at 10 µM; hit rate 0.37% among 350,000; in the data active means response mostly above about 7.3%, no sharp cut-off; inactive means mostly below about 5.4%; further: actives read high
# V-ATPase pH SP: yeast V-ATPase proton transport regulation | hit rate 2% among 980 | shares compounds with V-ATPase pHluor | S. cerevisiae pHLuorin cytosolic pH | response, % at 10 µM; in the data active means response above about 24%
# Numbers stand for hits; n = inactive; x = no result given.
SMILES,ATG4B inhibitor,SUMO Mot1 rescue,AI-2 QS mod,Efflux pump inh,V-ATPase pHluor,V-ATPase pH SP
Cn1c(SCC(=O)NC2(C#N)CCCCC2)nnc1-c1cccnc1,n,n,n,n,9.3,n
Cc1cc(NC(=O)CNCC(c2ccccc2)N(C)C)c([N+](=O)[O-])cc1C (configuration not stated),n,n,n,n,n,x
CCc1ccc(NC(=O)c2ccc3c(c2)C(=O)N(CCOC)C3Nc2ccc(CC)cc2)cc1 (configuration not stated),n,n,n,n,n,x
Cc1cc(C)c(S(=O)(=O)Nc2ccc(O)cc2)cc1C,n,n,n,n,n,x
CCCOC(=O)C1=C(C)N(C)C(=O)NC1c1cc2c(cc1[N+](=O)[O-])OCO2 (configuration not stated),n,n,n,n,n,x
C=CCN1C(=O)C(CC(=O)O)SC1=Nc1ccc(C(=O)O)cc1 (configuration not stated),n,n,n,n,n,x
CC(=O)c1ccc(OCc2cc(C(=O)N(C)Cc3ccccn3)no2)cc1,n,n,n,n,n,x
CC(C)c1ccccc1OCC(=O)Nc1ccc2[nH]ncc2c1,n,n,n,n,n,x
O=C(NCC1CC1)C1(C(F)(F)F)CC(CCc2ccccc2)CCCO1 (configuration not stated),n,n,n,n,10,n
O=C(CN1Cc2ccccc2C1=O)Nc1ccc2c(c1)OCCO2,n,n,n,n,10.9,n
CCCCn1c(=O)[nH]c(=O)c2c1nc(-c1ccc(C)c([N+](=O)[O-])c1)n2CC,n,n,n,n,9.9,n
CC(CNc1ccc(Cl)cc1)(CNc1ccc(Cl)cc1)[N+](=O)[O-],n,x,x,x,8.8,n
O=C(CSc1nnnn1C1CCCCC1)Nc1ccccc1F,n,n,n,n,n,x
O=C(Nc1cccc(F)c1)N1CCC(n2c(=O)[nH]c3ccccc32)CC1,n,n,n,n,n,x
CN(C)/C=C(\C(=O)c1ccccc1)c1nnnn1-c1ccc(F)cc1,n,n,n,n,20.8,n
N#CC(=C1CCCC1)c1nc(-c2ccccc2)cs1,n,n,n,n,9.7,n
O=C1C2C3C=CC(CC3)C2C(=O)N1/N=C/c1c(O)ccc2ccccc12 (configuration not stated),n,x,n,n,7.5,n
COCCn1c(=O)c2ccccc2c2ccccc2c1=O,n,n,n,n,n,x
COc1ccc(CCNC(=O)COC(=O)Cn2cnc3c2c(=O)n(C)c(=O)n3C)cc1,n,x,x,n,n,x
N#Cc1ccc(CSc2nnc3[nH]c(=O)cc(N)n23)cc1,n,n,n,n,n,x
COc1cc(C2C(C#N)=C(N)N(N(C)C)C3=C2C(=O)CC(C)(C)C3)cc(OC)c1OC (configuration not stated),n,n,n,n,n,x
Cc1cc(-c2ccccc2)nc(N(C)NC(=O)c2ccc(Cl)cc2)c1S(C)(=O)=O,n,n,n,n,18,n
O=C(COC(=O)c1ccc(S(=O)(=O)Nc2ccccc2)cc1)NCCN1C(=O)CSC1=O,n,n,n,n,n,x
CCN(C(=O)COC(=O)c1cc(-c2ccccc2)nc2ccc(Br)cc12)C1CCS(=O)(=O)C1 (configuration not stated),n,n,n,n,10.0,n
CCOc1cc2[nH]c(=S)n(C3CC3)c(=O)c2cc1OCC,n,n,n,n,11.7,n
SMILES,ATG4B inhibitor,SUMO Mot1 rescue,AI-2 QS mod,Efflux pump inh,V-ATPase pHluor,V-ATPase pH SP
CC(C)(C)[C@H]1C=C(C(N)=O)O[C@@H](OCc2ccc(CO)cc2)C1,n,n,n,n,n,x
Cc1ccc(NC(=O)C(C)OC(=O)/C=C/c2ccccc2)cc1S(=O)(=O)N1CCOCC1 (configuration not stated),n,n,n,n,n,x
O=C(Nc1cccc([N+](=O)[O-])c1)Nc1ccc2c(c1)OCCO2,n,n,n,n,n,x
Cc1cc(-c2ccccc2)nc(N(C)NC(=O)C(C)(C)C)c1S(C)(=O)=O,n,n,n,n,n,x
COc1ccc(-n2nnnc2/C(=C/N(C)C)C(=O)c2ccccc2)cc1,n,n,n,n,n,x
NS(=O)(=O)c1ccc(NN=C2CCN(Cc3ccccc3)CC2)c([N+](=O)[O-])c1,n,n,n,n,16.1,n
O=C1c2ccccc2C(Nc2cccnc2)N1Cc1ccccc1 (configuration not stated),n,n,n,n,n,x
COCCOC(=O)c1c(NC(=O)CNCc2ccco2)sc(C(N)=O)c1C,n,n,n,n,10,n
COc1ccc2[nH]cc(C=O)c2c1,n,n,n,n,n,x
Cc1ccc(NC(=O)CCC(=O)NNC(=O)c2ccccc2)c(C)c1,n,n,n,n,n,x
COc1ccc(N(CC(=O)NCCC2=CCCCC2)S(=O)(=O)c2ccccc2)cc1OC,n,n,n,n,14.3,n
COc1ccc(-c2nnc(CSc3nc4ccccc4c(=O)n3C)o2)cc1OC,n,n,n,n,n,x
O=C(NCCC1CCCCN1S(=O)(=O)c1ccccc1)C(=O)NC1CC1 (configuration not stated),n,n,n,n,n,x
COC(=O)N/N=C/c1cn(Cc2ccccc2F)c2ccccc12,n,n,n,n,10,n
CN(C(=O)COC(=O)c1ccc(Cl)cc1N)C1CCS(=O)(=O)C1 (configuration not stated),n,n,n,n,11.2,n
COc1cc(/C=C(\C#N)C(=O)NCCc2ccccc2)cc(OC)c1O,n,n,n,n,n,x
COc1cccc(CNC(=O)CCC2CCCN(C(=O)c3ccc(C)nc3)C2)c1 (configuration not stated),n,n,n,n,9.9,n
CCn1nnc(NC(=O)c2ccc(-c3ccc(Cl)cc3)o2)n1,n,n,n,n,7.1,n
O=C(CCSc1ccc(Cl)cc1)N1CCN(S(=O)(=O)c2ccccc2)CC1,n,n,x,n,n,x
C[C@@H]1CN([C@@H](C)CO)S(=O)(=O)c2ccc(Br)cc2O[C@@H]1CN(C)C(=O)c1ccncc1,x,x,x,x,5.2,n
COc1ccc(Cl)cc1S(=O)(=O)N1CCCC(C(=O)N2CCOCC2)C1 (configuration not stated),n,n,n,n,9.5,n
NC(=O)c1ccccc1OCC(=O)Nc1ccc2c(c1)OCCO2,n,x,x,x,7.3,n
O=C(COc1ncnc2sccc12)NC1CCS(=O)(=O)C1 (configuration not stated),n,n,n,n,n,x
CC1CC(=O)Nc2ccc([N+](=O)[O-])cc2N1C (configuration not stated),n,n,n,n,n,x
Cc1ccc(C(=O)NS(=O)(=O)c2ccc(N=NN(C)C)cc2)cc1,n,n,n,n,n,x
COc1ccc([C@H]2C[C@H](n3cc(COC(=O)c4ccccc4)nn3)[C@@H](O)CN2Cc2cccs2)cc1,x,x,x,x,n,x
CC(CN1CCCCC1)OC(=O)CCc1ccccc1 (configuration not stated),n,n,n,n,9.8,n
Cc1c(C)c2cc(Cl)c(OCC(=O)NCCCN3CCCC3=O)cc2oc1=O,x,x,x,x,11,n
Cc1cccc2sc(N(CCCN(C)C)C(=O)c3ccc(Cl)s3)nc12,n,n,n,n,11,n
O=C(COC(=O)c1cnc(Cl)c(Cl)c1)NCCC1=CCCCC1,n,n,n,n,65.3,n
